# Laboratory results: the supplement of paper PMC10849652
# About 7,900 targets were measured; listed, in parts, are those with a hit and a random draw of the rest. About 0.6% of all pairs of compound and target were hits.
# Compound: C[C@H](Nc1ncnc2nc[nH]c12)c1cc2cccc(Cl)c2c(=O)n1-c1ccccc1 [duvelisib]
# Experiment: log2 fold change, soluble protein after heating vs DMSO (PISA); higher = thermal stabilisation; K562 cells, 10 uM, 30 min; active = over 0.2 and 3.5 SD of the protein, either way, in both replicates (recomputed)
# Summary of the method: (§1)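 Soluble protein was quantified by TMTpro 16plex LC-MS/MS after channel sums were equalised. It was obtained as the supernatant after 21,000xg for 90 min from pooled aliquots of K562 cells (2×10^6 cells/mL, 10 μM compound, 30 min) heated for 3 min across 48°C-58°C and extracted in PBS with 0.5% NP-40 at 4°C. Thermal stability values are relative to control samples and come from duplicates. They are given as log2 fold changes.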
# Chain of UniProt P55082 (P55082 whole entry, looked up): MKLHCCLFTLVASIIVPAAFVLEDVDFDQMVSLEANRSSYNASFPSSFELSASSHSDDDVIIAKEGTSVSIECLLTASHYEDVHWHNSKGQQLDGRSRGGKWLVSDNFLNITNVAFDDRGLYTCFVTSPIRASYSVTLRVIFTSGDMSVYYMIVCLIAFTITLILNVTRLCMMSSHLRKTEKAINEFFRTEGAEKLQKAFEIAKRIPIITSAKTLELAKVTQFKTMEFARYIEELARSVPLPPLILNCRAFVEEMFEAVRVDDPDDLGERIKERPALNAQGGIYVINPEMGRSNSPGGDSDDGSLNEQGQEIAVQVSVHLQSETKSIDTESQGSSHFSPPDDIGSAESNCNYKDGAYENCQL
# Chain of UniProt Q6NUT3 (Q6NUT3 whole entry, looked up): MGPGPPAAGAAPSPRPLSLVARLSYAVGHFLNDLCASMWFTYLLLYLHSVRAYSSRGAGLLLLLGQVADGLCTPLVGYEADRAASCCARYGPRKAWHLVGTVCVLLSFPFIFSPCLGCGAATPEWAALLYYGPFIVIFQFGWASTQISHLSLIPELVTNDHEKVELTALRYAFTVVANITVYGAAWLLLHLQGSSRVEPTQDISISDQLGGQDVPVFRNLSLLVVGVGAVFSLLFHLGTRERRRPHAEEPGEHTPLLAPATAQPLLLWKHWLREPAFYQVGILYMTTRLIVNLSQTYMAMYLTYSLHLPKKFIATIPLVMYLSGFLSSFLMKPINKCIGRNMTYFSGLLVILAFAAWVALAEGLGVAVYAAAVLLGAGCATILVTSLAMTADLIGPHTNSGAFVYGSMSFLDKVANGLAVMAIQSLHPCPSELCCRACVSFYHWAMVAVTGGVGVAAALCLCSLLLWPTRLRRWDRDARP
# Chain of UniProt Q9BQD3 (Q9BQD3 whole entry, looked up): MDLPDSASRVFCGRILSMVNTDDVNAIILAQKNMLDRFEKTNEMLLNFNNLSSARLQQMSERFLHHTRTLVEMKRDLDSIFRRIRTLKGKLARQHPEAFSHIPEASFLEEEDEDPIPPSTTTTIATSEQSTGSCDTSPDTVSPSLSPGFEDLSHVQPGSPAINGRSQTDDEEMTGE
# Chain of UniProt P13473 (P13473 whole entry, looked up): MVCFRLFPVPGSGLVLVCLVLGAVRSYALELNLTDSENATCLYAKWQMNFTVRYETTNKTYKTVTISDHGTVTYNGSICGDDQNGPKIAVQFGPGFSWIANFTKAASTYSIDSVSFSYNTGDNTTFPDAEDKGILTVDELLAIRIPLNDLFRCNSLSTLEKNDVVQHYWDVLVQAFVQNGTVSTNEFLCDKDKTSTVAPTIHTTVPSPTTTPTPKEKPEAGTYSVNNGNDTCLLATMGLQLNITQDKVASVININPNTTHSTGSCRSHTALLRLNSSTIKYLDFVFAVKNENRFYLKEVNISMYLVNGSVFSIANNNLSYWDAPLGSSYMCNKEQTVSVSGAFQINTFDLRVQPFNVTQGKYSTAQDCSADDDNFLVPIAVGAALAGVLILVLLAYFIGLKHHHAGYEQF
# Chain of UniProt A4D2B0 (A4D2B0 whole entry, looked up): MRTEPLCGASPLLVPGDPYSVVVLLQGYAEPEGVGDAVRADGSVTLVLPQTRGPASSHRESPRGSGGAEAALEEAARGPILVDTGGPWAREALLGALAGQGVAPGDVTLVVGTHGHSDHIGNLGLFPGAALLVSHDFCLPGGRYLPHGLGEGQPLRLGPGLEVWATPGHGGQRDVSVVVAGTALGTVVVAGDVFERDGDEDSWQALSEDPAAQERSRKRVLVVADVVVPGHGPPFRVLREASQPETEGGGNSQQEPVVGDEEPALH
# Chain of UniProt O95819 (O95819 whole entry, looked up): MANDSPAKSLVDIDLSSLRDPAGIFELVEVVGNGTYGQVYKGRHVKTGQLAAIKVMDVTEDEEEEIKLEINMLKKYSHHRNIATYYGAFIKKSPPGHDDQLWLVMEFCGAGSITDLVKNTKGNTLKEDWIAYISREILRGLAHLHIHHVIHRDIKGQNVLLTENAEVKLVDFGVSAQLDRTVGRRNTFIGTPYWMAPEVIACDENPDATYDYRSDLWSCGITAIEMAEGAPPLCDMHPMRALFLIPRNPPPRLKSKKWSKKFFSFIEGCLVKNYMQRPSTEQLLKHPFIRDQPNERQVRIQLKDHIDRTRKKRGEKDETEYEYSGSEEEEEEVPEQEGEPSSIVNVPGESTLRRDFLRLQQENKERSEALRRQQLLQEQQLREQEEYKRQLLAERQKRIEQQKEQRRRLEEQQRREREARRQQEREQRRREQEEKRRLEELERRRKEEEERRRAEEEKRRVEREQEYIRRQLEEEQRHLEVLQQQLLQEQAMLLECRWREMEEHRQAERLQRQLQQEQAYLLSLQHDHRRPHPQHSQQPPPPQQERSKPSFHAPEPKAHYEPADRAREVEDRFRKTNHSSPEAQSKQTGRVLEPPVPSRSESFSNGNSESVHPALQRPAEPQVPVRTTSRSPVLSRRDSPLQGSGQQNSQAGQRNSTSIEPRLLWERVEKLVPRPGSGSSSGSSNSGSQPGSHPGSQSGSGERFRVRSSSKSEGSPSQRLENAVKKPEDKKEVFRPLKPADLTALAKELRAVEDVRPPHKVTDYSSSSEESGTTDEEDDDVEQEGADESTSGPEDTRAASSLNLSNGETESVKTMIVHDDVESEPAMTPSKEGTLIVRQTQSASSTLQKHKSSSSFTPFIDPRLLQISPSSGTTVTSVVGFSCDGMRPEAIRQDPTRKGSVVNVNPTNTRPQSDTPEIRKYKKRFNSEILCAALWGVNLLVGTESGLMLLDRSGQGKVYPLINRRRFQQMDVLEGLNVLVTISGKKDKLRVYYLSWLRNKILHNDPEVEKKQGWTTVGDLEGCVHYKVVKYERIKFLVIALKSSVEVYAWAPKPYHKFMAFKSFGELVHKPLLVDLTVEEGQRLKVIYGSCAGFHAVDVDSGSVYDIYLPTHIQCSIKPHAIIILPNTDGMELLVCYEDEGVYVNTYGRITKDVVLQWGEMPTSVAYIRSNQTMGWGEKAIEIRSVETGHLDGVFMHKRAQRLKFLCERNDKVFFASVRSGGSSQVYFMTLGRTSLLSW
# Chain of UniProt Q9BQK8 (Q9BQK8 whole entry, looked up): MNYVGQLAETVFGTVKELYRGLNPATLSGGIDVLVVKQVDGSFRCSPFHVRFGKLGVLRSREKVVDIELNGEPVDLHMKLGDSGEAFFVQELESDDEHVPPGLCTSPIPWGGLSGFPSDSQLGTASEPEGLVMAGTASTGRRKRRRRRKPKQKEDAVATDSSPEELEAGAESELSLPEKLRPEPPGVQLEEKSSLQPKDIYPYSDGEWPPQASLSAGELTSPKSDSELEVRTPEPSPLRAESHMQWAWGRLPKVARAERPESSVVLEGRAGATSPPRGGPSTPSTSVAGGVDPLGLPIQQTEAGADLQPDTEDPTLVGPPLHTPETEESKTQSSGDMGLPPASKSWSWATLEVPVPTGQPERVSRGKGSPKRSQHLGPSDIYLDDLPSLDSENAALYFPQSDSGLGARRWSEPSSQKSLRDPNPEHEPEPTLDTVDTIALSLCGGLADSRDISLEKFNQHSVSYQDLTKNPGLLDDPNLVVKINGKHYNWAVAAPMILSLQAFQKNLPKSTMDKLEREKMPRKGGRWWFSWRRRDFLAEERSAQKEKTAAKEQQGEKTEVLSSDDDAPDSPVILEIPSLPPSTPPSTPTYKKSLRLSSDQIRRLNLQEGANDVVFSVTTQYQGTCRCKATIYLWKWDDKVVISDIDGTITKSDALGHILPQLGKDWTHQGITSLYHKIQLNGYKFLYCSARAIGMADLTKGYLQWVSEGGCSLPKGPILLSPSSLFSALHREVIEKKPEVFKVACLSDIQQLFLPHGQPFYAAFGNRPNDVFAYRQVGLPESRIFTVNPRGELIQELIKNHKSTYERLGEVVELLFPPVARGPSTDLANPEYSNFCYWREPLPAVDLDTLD
# Chain of UniProt Q86X29 (Q86X29 whole entry, looked up): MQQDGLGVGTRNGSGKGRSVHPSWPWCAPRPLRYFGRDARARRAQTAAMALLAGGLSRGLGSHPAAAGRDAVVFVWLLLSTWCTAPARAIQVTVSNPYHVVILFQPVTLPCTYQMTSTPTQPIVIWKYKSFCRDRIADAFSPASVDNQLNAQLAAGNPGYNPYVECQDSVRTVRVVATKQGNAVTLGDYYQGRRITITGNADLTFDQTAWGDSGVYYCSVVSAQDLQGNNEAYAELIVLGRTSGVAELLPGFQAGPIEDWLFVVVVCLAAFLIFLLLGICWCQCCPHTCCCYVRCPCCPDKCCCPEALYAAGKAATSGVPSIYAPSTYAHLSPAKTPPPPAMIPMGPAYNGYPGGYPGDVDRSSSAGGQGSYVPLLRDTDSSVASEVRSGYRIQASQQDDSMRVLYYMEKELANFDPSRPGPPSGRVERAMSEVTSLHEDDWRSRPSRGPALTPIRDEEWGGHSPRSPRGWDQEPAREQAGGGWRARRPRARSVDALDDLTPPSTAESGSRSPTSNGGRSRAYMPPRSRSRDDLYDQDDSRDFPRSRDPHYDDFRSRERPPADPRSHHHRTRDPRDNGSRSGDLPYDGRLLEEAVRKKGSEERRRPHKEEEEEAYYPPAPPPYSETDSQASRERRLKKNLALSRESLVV
# Chain of UniProt P43361 (P43361 whole entry, looked up): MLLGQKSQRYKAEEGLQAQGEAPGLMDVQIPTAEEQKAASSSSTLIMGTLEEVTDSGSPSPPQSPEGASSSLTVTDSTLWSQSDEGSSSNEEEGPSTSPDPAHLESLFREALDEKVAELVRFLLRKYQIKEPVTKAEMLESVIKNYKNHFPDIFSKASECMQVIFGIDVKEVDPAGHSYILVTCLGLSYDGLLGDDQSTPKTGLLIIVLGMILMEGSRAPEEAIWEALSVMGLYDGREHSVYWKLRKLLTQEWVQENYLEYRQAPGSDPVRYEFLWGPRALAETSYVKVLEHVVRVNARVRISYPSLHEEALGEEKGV
# Chain of UniProt O15243 (O15243 whole entry, looked up): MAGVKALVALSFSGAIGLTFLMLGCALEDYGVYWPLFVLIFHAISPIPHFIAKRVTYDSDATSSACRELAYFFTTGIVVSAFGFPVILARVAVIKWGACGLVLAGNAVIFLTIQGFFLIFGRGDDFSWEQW
row,Target,log2 fold change
1,MAGED1 isoform 2 (UniProt Q9Y5V3),0.05 (inactive)
2,LSR isoform 3 (UniProt Q86X29),0.179 (inactive)
3,LRRCC1 (UniProt Q9C099),0.09 (inactive)
4,MFSD12 isoform 3 (UniProt Q6NUT3),0.109 (inactive)
5,MED29 (UniProt Q9NX70),-0.025 (inactive)
6,MFSD8 (UniProt Q8NHS3),-0.108 (inactive)
7,ITM2C (UniProt Q9NQX7),-0.034 (inactive)
8,IGFBP6 (UniProt P24592),0.063 (inactive)
9,KXD1 (UniProt Q9BQD3),0.067 (inactive)
10,LAMP2 isoform 2 (UniProt P13473),0.344 (active)
11,MAP2K5 (UniProt Q13163),-0.049 (inactive)
12,MFAP3 (UniProt P55082),0.083 (inactive)
13,MAGEA8 (UniProt P43361),-0.082 (inactive)
14,IKZF1 (UniProt R9R4D9),0.042 (inactive)
15,LEPROT (UniProt O15243),0.045 (inactive)
16,MBLAC1 (UniProt A4D2B0),0.019 (inactive)
17,LRRFIP1 isoform 4 (UniProt Q32MZ4),0.025 (inactive)
18,MAP4K4 isoform 6 (UniProt O95819),-0.152 (inactive)
19,LIN52 (UniProt Q52LA3),-0.087 (inactive)
20,LPIN3 isoform 2 (UniProt Q9BQK8),0.002 (inactive)

# Compound: Cc1cc(Nc2cc(CN3CCOCC3)c3nc(C)c(Cc4ccc(Cl)cc4F)n3n2)n[nH]1 [gandotinib]
# Experiment: as above
# Summary of the method: as §1
row,Target,log2 fold change
1,MCOLN3 (UniProt Q8TDD5),0.022 (inactive)
2,MFSD12 isoform 3 (UniProt Q6NUT3),-0.122 (inactive)
3,MAPK11 (UniProt Q15759),-0.083 (inactive)
4,MFSD1 isoform 6 (UniProt Q9H3U5),-0.077 (inactive)
5,MFSD8 (UniProt Q8NHS3),-0.018 (inactive)
6,ITM2C (UniProt Q9NQX7),0.083 (inactive)
7,MAPK7 (UniProt Q13164),0.304 (inactive)
8,KXD1 (UniProt Q9BQD3),-0.156 (inactive)
9,LAMP2 isoform 2 (UniProt P13473),0.066 (inactive)
10,LAPTM4B (UniProt Q86VI4),0 (inactive)
11,MAGEA8 (UniProt P43361),-0.472 (active)
12,MAP4K5 (UniProt Q9Y4K4),-0.067 (inactive)
13,KIZ (UniProt Q2M2Z5),0.063 (inactive)
14,KMT5A (UniProt Q9NQR1),0.038 (inactive)
15,IKZF1 (UniProt R9R4D9),0.244 (inactive)
16,MGRN1 isoform 2 (UniProt O60291),0.06 (inactive)
17,LEPROT (UniProt O15243),0.081 (inactive)
18,MBLAC1 (UniProt A4D2B0),-0.056 (inactive)
19,LRRFIP1 isoform 4 (UniProt Q32MZ4),0.548 (inactive)
20,LPIN3 isoform 2 (UniProt Q9BQK8),-0.059 (inactive)

# Compound: Cc1cc(Nc2cc(N3CCN(C)CC3)nc(Sc3ccc(NC(=O)C4CC4)cc3)n2)n[nH]1 [tozasertib]
# Experiment: as above
# Summary of the method: as §1
row,Target,log2 fold change
1,MCOLN3 (UniProt Q8TDD5),-0.112 (inactive)
2,LSR isoform 3 (UniProt Q86X29),-0.324 (inactive)
3,LRRCC1 (UniProt Q9C099),0.006 (inactive)
4,MFSD12 isoform 3 (UniProt Q6NUT3),0.063 (inactive)
5,MAPK11 (UniProt Q15759),0.268 (inactive)
6,MFSD1 isoform 6 (UniProt Q9H3U5),0.041 (inactive)
7,MFSD8 (UniProt Q8NHS3),0.055 (inactive)
8,KXD1 (UniProt Q9BQD3),-0.046 (inactive)
9,IKZF1 isoform 2 (UniProt Q13422),0.055 (inactive)
10,LAMP2 isoform 2 (UniProt P13473),-0.071 (inactive)
11,MFAP3 (UniProt P55082),0.009 (inactive)
12,LMNA isoform 2 (UniProt P02545),0.357 (inactive)
13,MAGEA8 (UniProt P43361),-0.007 (inactive)
14,ING5 (UniProt Q8WYH8),-0.079 (inactive)
15,MAP4K5 (UniProt Q9Y4K4),-0.088 (inactive)
16,IKZF1 (UniProt R9R4D9),-0.066 (inactive)
17,MGRN1 isoform 2 (UniProt O60291),-0.136 (inactive)
18,LEPROT (UniProt O15243),0.003 (inactive)
19,MAPRE3 isoform 2 (UniProt Q9UPY8),-0.264 (inactive)
20,MAP4K2 (UniProt Q12851),0.158 (inactive)
21,MAP4K4 isoform 6 (UniProt O95819),-0.132 (inactive)
22,LPIN3 isoform 2 (UniProt Q9BQK8),-0.065 (inactive)

# Compound: Cc1cc(SCc2sc(-c3ccc(C(F)(F)F)cc3)nc2C)ccc1OCC(=O)O
# Experiment: as above
# Summary of the method: as §1
row,Target,log2 fold change
1,MAGED1 isoform 2 (UniProt Q9Y5V3),-0.008 (inactive)
2,LSR isoform 3 (UniProt Q86X29),-0.118 (inactive)
3,LRRCC1 (UniProt Q9C099),0.013 (inactive)
4,MFSD12 isoform 3 (UniProt Q6NUT3),0.065 (inactive)
5,MED29 (UniProt Q9NX70),0.171 (inactive)
6,MFSD8 (UniProt Q8NHS3),-0.015 (inactive)
7,ITM2C (UniProt Q9NQX7),0.011 (inactive)
8,IGFBP6 (UniProt P24592),0.14 (inactive)
9,KXD1 (UniProt Q9BQD3),0.012 (inactive)
10,LAMP2 isoform 2 (UniProt P13473),0.011 (inactive)
11,MAP2K5 (UniProt Q13163),-0.171 (inactive)
12,MFAP3 (UniProt P55082),0.003 (inactive)
13,MAGEA8 (UniProt P43361),-0.002 (inactive)
14,IKZF1 (UniProt R9R4D9),-0.12 (inactive)
15,LEPROT (UniProt O15243),-0.026 (inactive)
16,MBLAC1 (UniProt A4D2B0),-0.017 (inactive)
17,LRRFIP1 isoform 4 (UniProt Q32MZ4),-0.025 (inactive)
18,MAP4K4 isoform 6 (UniProt O95819),-0.025 (inactive)
19,LIN52 (UniProt Q52LA3),-0.059 (inactive)
20,LPIN3 isoform 2 (UniProt Q9BQK8),0.015 (inactive)
